Measurements from PubChem BioAssay (Tox21).
Where “and” joins values, the source holds several entries; their conditions need not be identical. Equal entries are not always repeated. Results filed as inconclusive are left out. Where a call stands in place of a potency, no number is given. More than one record can exist for a structure, and the calls need not agree. Calls of active or inactive are those of the source. Unless noted, calls follow the shape of the full dose curve. Positions of bridges follow the written chain, without caps; N, C: chain ends. Non-standard residues stand in square brackets, D forms with d. Residues, ends and D or L forms follow the SMILES beside them. *: point of attachment. X1 = CC[C@@H](C)[C@@H](N)C1=N[C@H](C(=O)*)CS1; d(aIle) = CC[C@H](C)[C@@H](N)C(=O)O; dOrn = NCCC[C@@H](N)C(=O)O

Test system: not listed separately
Assay: qHTS assay to identify small molecule antagonists of the thyroid receptor (TR) signaling pathway (AID 743065; active = well fitted inhibition curve with a large enough effect in the repeat runs; also: nearly all actives have a fitted effect of over 55% in size)
Conditions: GH3.TRE-Luc, T3-stimulated luciferase inhibition, 23.5 h; series mostly up to 70.3 µM
Summary of the method: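 GH3.TRE-Luc rat pituitary cells (two TREs driving luciferase) were dosed with compound, then stimulated with 1 nM T3 (final) for 23.5 h at 37 C. ONE-Glo luminescence was the read-out, with CellTiter-Fluor fluorescence as the cytotoxicity counter-screen.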
Potency is read from the fitted curve at half-maximal effect.

Question: With `CC(=O)O[C@H]1C[C@@H]2CC[C@@H]3[C@H](CC[C@@]4(C)[C@H]3C[C@H]([N+]3(C)CCCCC3)[C@@H]4OC(C)=O)[C@@]2(C)C[C@@H]1[N+]1(C)CCCCC1` as the molecule, how does the Potency read?
Answer: inactive

Question: With `CCN(CC)CCOC[C@H]1O[C@@H](O)[C@H](OCCN(CC)CC)[C@@H](O)[C@@H]1O` as the molecule, how does the Potency read?
Answer: inactive

Question: For `CSCC[C@H](NC(=O)[C@H](Cc1ccc(OS(=O)(=O)O)cc1)NC(=O)[C@@H](N)CC(=O)O)C(=O)NCC(=O)N[C@@H](Cc1c[nH]c2ccccc12)C(=O)N[C@@H](CCSC)C(=O)N[C@@H](CC(=O)O)C(=O)N[C@@H](Cc1ccccc1)C(N)=O`, which Potency is on record?
Answer: inactive

Question: For `CCOC(=O)COc1ccc2c(=O)cc(-c3ccccc3)oc2c1`, which Potency is on record?
Answer: inactive

Question: With `CC[C@@H](C)[C@H](N)C(=O)O` as the molecule, how does the Potency read?
Answer: inactive

Question: For `CCCCCCCCCCCC[n+]1ccc2ccccc2c1`, which Potency is on record?
Answer: 3.76 µM (active)

Question: Which Potency does the source give for `CC(C)(C)C(=O)OCC(=O)[C@H]1CC[C@H]2[C@@H]3CCC4=CC(=O)CC[C@]4(C)[C@H]3CC[C@]12C` here?
Answer: inactive

Question: Which Potency does the source give for `NC[C@H]1O[C@H](O[C@H]2[C@H](O)[C@@H](O[C@H]3O[C@H](CO)[C@@H](O)[C@H](N)[C@H]3O)[C@H](N)C[C@@H]2N)[C@H](N)C[C@@H]1O` here?
Answer: inactive

Question: With `C/C(=C\C(=O)OCCCCCCCCC(=O)O)C[C@@H]1OC[C@H](C[C@@H]2O[C@H]2[C@@H](C)[C@H](C)O)[C@@H](O)[C@H]1O` as the molecule, how does the Potency read?
Answer: inactive

Question: For `O=[N+]([O-])c1ccc(O)c2ncccc12`, which Potency is on record?
Answer: 4.73 µM (active)

Question: For `Cc1cc(Br)ccc1NC(=O)CCl`, which Potency is on record?
Answer: 19.3 µM (active)

Question: For `CCOc1ccc(S(=O)(=O)O)c2cccnc12`, which Potency is on record?
Answer: inactive

Question: With `FC(F)(F)COCC(F)(F)F` as the molecule, how does the Potency read?
Answer: inactive

Question: With `CC(=NCc1ccccc1)c1ccccc1O` as the molecule, how does the Potency read?
Answer: inactive

Question: With `O=C(O)/C=C/C(=O)Nc1ccc(S(=O)(=O)Nc2nccs2)cc1` as the molecule, how does the Potency read?
Answer: inactive

Question: Which Potency does the source give for `O=C(O)c1cc2cc(Cc3cccnc3)ccc2o1` here?
Answer: inactive

Question: Which Potency does the source give for `CC[C@@H](C)[C@@H](N)C1=N[C@H](C(=O)N[C@@H](CC(C)C)C(=O)N[C@@H](CCC(=O)O)C(=O)N[C@@H](C(=O)N[C@@H]2CCCCNC(=O)[C@@H](CC(N)=O)NC(=O)[C@@H](CC(=O)O)NC(=O)[C@@H](Cc3cnc[nH]3)NC(=O)[C@@H](Cc3ccccc3)NC(=O)[C@@H]([C@H](C)CC)NC(=O)[C@@H](CCCN)NC2=O)[C@@H](C)CC)CS1` (X1-LE[d(aIle)][dK][dOrn][dI][dF][dH][dD][dN]; lactam 4-C) here?
Answer: inactive

Question: For `CC(C)C[C@H](NC(=O)[C@@H](COC(C)(C)C)NC(=O)[C@H](Cc1ccc(O)cc1)NC(=O)[C@H](CO)NC(=O)[C@H](Cc1c[nH]c2ccccc12)NC(=O)[C@H](Cc1cnc[nH]1)NC(=O)[C@@H]1CCC(=O)N1)C(=O)N[C@@H](CCCN=C(N)N)C(=O)N1CCC[C@H]1C(=O)NNC(N)=O`, which Potency is on record?
Answer: inactive

Question: Which Potency does the source give for `Cc1c(N)nc([C@H](CC(N)=O)NC[C@H](N)C(N)=O)nc1C(=O)N[C@H](C(=O)N[C@H](C)[C@@H](O)[C@H](C)C(=O)N[C@H](C(=O)NCCc1nc(-c2nc(C(=O)NCCCCN=C(N)N)cs2)cs1)[C@@H](C)O)[C@@H](O[C@@H]1O[C@@H](CO)[C@@H](O)[C@H](O)[C@@H]1O[C@H]1O[C@H](CO)[C@@H](O)[C@H](OC(N)=O)[C@@H]1O)c1cnc[nH]1` here?
Answer: 3.76 µM (active) and 841 nM (active)

Question: Which Potency does the source give for `COc1ccc(/C=N/NC(=O)c2ccncc2)c(C(=O)O)c1OC` here?
Answer: inactive

Question: With `O=C1CCC(c2ccc(-n3ccnc3)cc2)=NN1` as the molecule, how does the Potency read?
Answer: inactive

Question: For `COc1c(Br)cc(Br)c(C)c1Br`, which Potency is on record?
Answer: inactive

Question: For `NCC(O)CC(=O)O` (stereo not drawn), which Potency is on record?
Answer: inactive

Question: For `O=C(N[C@H](CO)[C@H](O)c1ccc([N+](=O)[O-])cc1)C(Cl)Cl`, which Potency is on record?
Answer: inactive

Question: For `O=C(CCCN1CCN2CCCC2C1)c1ccc(F)cc1` (stereo not drawn), which Potency is on record?
Answer: inactive

Question: For `O=C1c2ccccc2CN2C(=O)c3ccccc3CN12`, which Potency is on record?
Answer: inactive

Test system: thyroid hormone receptor (rat, GH3 cells)
Assay: qHTS assay to identify small molecule agonists of the thyroid receptor (TR) signaling pathway (AID 743066)
Conditions: GH3.TRE-Luc cells, TR agonist luciferase, 24 h; series mostly up to 83.9 µM

Question: For `CCN(CC)CC#CCOC(=O)C(O)(c1ccccc1)C1CCCCC1` (stereo not drawn), which Potency is on record?
Answer: inactive

Question: For `CC(=O)O[C@H]1C[C@@H]2CC[C@@H]3[C@H](CC[C@@]4(C)[C@H]3C[C@H]([N+]3(C)CCCCC3)[C@@H]4OC(C)=O)[C@@]2(C)C[C@@H]1[N+]1(C)CCCCC1`, which Potency is on record?
Answer: inactive

Question: For `CCN(CC)CCOC[C@H]1O[C@@H](O)[C@H](OCCN(CC)CC)[C@@H](O)[C@@H]1O`, which Potency is on record?
Answer: inactive

Question: For `CSCC[C@H](NC(=O)[C@H](Cc1ccc(OS(=O)(=O)O)cc1)NC(=O)[C@@H](N)CC(=O)O)C(=O)NCC(=O)N[C@@H](Cc1c[nH]c2ccccc12)C(=O)N[C@@H](CCSC)C(=O)N[C@@H](CC(=O)O)C(=O)N[C@@H](Cc1ccccc1)C(N)=O`, which Potency is on record?
Answer: inactive and 11.9 µM (active)

Question: With `CCOC(=O)COc1ccc2c(=O)cc(-c3ccccc3)oc2c1` as the molecule, how does the Potency read?
Answer: inactive

Question: With `CC[C@@H](C)[C@H](N)C(=O)O` as the molecule, how does the Potency read?
Answer: inactive

Question: For `CC(C)(C)C(=O)OCC(=O)[C@H]1CC[C@H]2[C@@H]3CCC4=CC(=O)CC[C@]4(C)[C@H]3CC[C@]12C`, which Potency is on record?
Answer: inactive

Question: For `NC[C@H]1O[C@H](O[C@H]2[C@H](O)[C@@H](O[C@H]3O[C@H](CO)[C@@H](O)[C@H](N)[C@H]3O)[C@H](N)C[C@@H]2N)[C@H](N)C[C@@H]1O`, which Potency is on record?
Answer: inactive

Question: For `C/C(=C\C(=O)OCCCCCCCCC(=O)O)C[C@@H]1OC[C@H](C[C@@H]2O[C@H]2[C@@H](C)[C@H](C)O)[C@@H](O)[C@H]1O`, which Potency is on record?
Answer: inactive

Question: For `Cc1cc(Br)ccc1NC(=O)CCl`, which Potency is on record?
Answer: inactive

Question: Which Potency does the source give for `O=P(O)(O)C(O)(Cn1ccnc1)P(=O)(O)O` here?
Answer: inactive

Question: Which Potency does the source give for `CCOc1ccc(S(=O)(=O)O)c2cccnc12` here?
Answer: inactive

Question: With `FC(F)(F)COCC(F)(F)F` as the molecule, how does the Potency read?
Answer: inactive

Question: For `CC(=NCc1ccccc1)c1ccccc1O`, which Potency is on record?
Answer: inactive

Question: Which Potency does the source give for `CC(=O)OCC(=O)[C@@]1(O)CC[C@H]2[C@@H]3CCC4=CC(=O)CC[C@]4(C)C3=CC[C@@]21C` here?
Answer: inactive

Question: Which Potency does the source give for `O=C(O)/C=C/C(=O)Nc1ccc(S(=O)(=O)Nc2nccs2)cc1` here?
Answer: inactive

Question: With `Cc1onc(-c2c(F)cccc2Cl)c1C(=O)N[C@@H]1C(=O)N2[C@@H]1SC(C)(C)[C@@H]2C(=O)O` as the molecule, how does the Potency read?
Answer: inactive

Question: Which Potency does the source give for `O=C(O)c1cc2cc(Cc3cccnc3)ccc2o1` here?
Answer: inactive

Question: Which Potency does the source give for `CC[C@@H](C)[C@@H](N)C1=N[C@H](C(=O)N[C@@H](CC(C)C)C(=O)N[C@@H](CCC(=O)O)C(=O)N[C@@H](C(=O)N[C@@H]2CCCCNC(=O)[C@@H](CC(N)=O)NC(=O)[C@@H](CC(=O)O)NC(=O)[C@@H](Cc3cnc[nH]3)NC(=O)[C@@H](Cc3ccccc3)NC(=O)[C@@H]([C@H](C)CC)NC(=O)[C@@H](CCCN)NC2=O)[C@@H](C)CC)CS1` (X1-LE[d(aIle)][dK][dOrn][dI][dF][dH][dD][dN]; lactam 4-C) here?
Answer: inactive

Question: With `NC(=O)[C@H]1O[C@@H](O)[C@H](O)[C@@H](O)[C@@H]1O` as the molecule, how does the Potency read?
Answer: inactive

Question: With `CC(C)C[C@H](NC(=O)[C@@H](COC(C)(C)C)NC(=O)[C@H](Cc1ccc(O)cc1)NC(=O)[C@H](CO)NC(=O)[C@H](Cc1c[nH]c2ccccc12)NC(=O)[C@H](Cc1cnc[nH]1)NC(=O)[C@@H]1CCC(=O)N1)C(=O)N[C@@H](CCCN=C(N)N)C(=O)N1CCC[C@H]1C(=O)NNC(N)=O` as the molecule, how does the Potency read?
Answer: inactive

Question: Which Potency does the source give for `Cc1c(N)nc([C@H](CC(N)=O)NC[C@H](N)C(N)=O)nc1C(=O)N[C@H](C(=O)N[C@H](C)[C@@H](O)[C@H](C)C(=O)N[C@H](C(=O)NCCc1nc(-c2nc(C(=O)NCCCCN=C(N)N)cs2)cs1)[C@@H](C)O)[C@@H](O[C@@H]1O[C@@H](CO)[C@@H](O)[C@H](O)[C@@H]1O[C@H]1O[C@H](CO)[C@@H](O)[C@H](OC(N)=O)[C@@H]1O)c1cnc[nH]1` here?
Answer: inactive

Question: For `NC(N)=NCCCCN=C(N)N`, which Potency is on record?
Answer: inactive

Question: For `COc1ccc(/C=N/NC(=O)c2ccncc2)c(C(=O)O)c1OC`, which Potency is on record?
Answer: inactive

Question: Which Potency does the source give for `O=C1CCC(c2ccc(-n3ccnc3)cc2)=NN1` here?
Answer: inactive

Question: Which Potency does the source give for `Cc1cnc(C(=O)O)c[n+]1[O-]` here?
Answer: inactive

Question: With `COc1c(Br)cc(Br)c(C)c1Br` as the molecule, how does the Potency read?
Answer: inactive

Question: Which Potency does the source give for `NCC(O)CC(=O)O` (stereo not drawn) here?
Answer: inactive

Question: Which Potency does the source give for `O=C(N[C@H](CO)[C@H](O)c1ccc([N+](=O)[O-])cc1)C(Cl)Cl` here?
Answer: inactive

Question: For `O=C(CCCN1CCN2CCCC2C1)c1ccc(F)cc1` (stereo not drawn), which Potency is on record?
Answer: inactive

Question: For `Nc1nc(/C(=C/CC(=O)O)C(=O)N[C@@H]2C(=O)N3C(C(=O)O)=CCS[C@H]23)cs1`, which Potency is on record?
Answer: inactive

Question: Which Potency does the source give for `O=C1c2ccccc2CN2C(=O)c3ccccc3CN12` here?
Answer: inactive
